Hit rate of the full screen: of about 2,500 compounds, about 1,100 (44%) were called active. The set was probably picked from earlier hits. The list shows a part of the results. Unmarked numbers belong to inactive results.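 How the source made its calls: active means inhibition above 50% at 4 µM in the single-point screen; inactive means inhibition of 50% or less.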

For orientation: inhibition means the drop in the measured response relative to a control, in per cent.

The assay is described as follows: blockers of TNF-a NF-kB luciferase induction – cell-based, HEK293T NF-kB-Luc, luminescence, selectivity assay for NOD1/NOD2 signaling inhibitor project, primary screen (AID 1852). The following applies: TNF-a induced, 14 h, at 4 µM, hits give high values.
`Cc1cc(Cl)ccc1OCC(=O)Nc1ccccc1NS(=O)(=O)c1cccs1`: the inhibition is 21.7%.
Consider `CCOC(=O)C1=C(c2ccc(OC)cc2)C(=O)c2ccccc2C1=O`, for which the inhibition was 108% (active).
To `O=C(CCl)N1c2ccccc2OCC1c1ccccc1` (stereo unspecified) belongs 62.2% (active).
For the compound `O=C(/C(=C\c1ccccc1)c1nc2ccccc2[nH]1)c1ccc(Cl)cc1`, the inhibition is 94.9% (active).
Next, `Cc1ccc(-c2nnc(SCC(=O)Nc3ccccc3F)o2)cc1`: 37.8%.
Consider `COc1ccc(CCNc2ncnc3sc(C)cc23)cc1OC`, for which the inhibition was 58.6% (active).
Next, `COc1cc(OC)cc(-c2cc3nc(C)c(CCC(=O)O)c(C)n3n2)c1`: 85.7% (active); `COc1ccc(CCN2CC(C(=O)N(C)CC(=O)Nc3cccc(F)c3)CC2=O)cc1OC` (stereo unspecified): 21.5%.
Take `COc1ccc(-c2cc3nc(C)n(N)c(=O)c3s2)cc1`: the inhibition was 78.3% (active).
Next, `O=C(NC1CCCCC1)C(c1cccnc1)N(C(=O)CCl)c1ccccc1Cl` (stereo unspecified): 58.7% (active).
To `CCOC(=O)N=Nc1c2ccccc2c2nc3no[nH]c3nc12` belongs 105% (active).
Next, `O=C(NCCc1ccccc1F)c1ccc2c(c1)OCCO2`: 80.8% (active); `O=c1cc(CSc2nnc(-c3cccs3)n2Cc2ccccc2)nc2sc3ccccc3n12`: 88.7% (active).
Take `CCS(=O)(=O)c1nnnn1-c1ccccc1S(C)(=O)=O`: the inhibition is 43.2%.
To `CCCS(=O)(=O)c1nnnn1-c1cccc(OC)c1` belongs 76.1% (active); to `O=C(O)c1ccc(N/N=C/c2ccc(OC(=O)c3ccccc3Cl)cc2)cc1`, 7.7%.
Next, `Cc1sc2ncnc(N3CCN(S(=O)(=O)c4ccc(Br)cc4)CC3)c2c1C`: 29.2%; `O=C(CNc1cccc2ccccc12)N/N=C/c1ccc([N+](=O)[O-])o1`: 34%.
Next, `COc1ccc(C)cc1NC(=O)C1CCN(S(=O)(=O)c2cccc3nonc23)CC1`: 94.5% (active).
Turning to `Cc1cc(C(=O)CCl)c(C)n1-c1cccc(S(=O)(=O)N2CCOCC2)c1`, the inhibition is 52.4% (active).
For the compound `O=c1c(Cl)c(Cl)cnn1Cc1nnc(-c2ccccc2Br)o1`, the inhibition is 108% (active).
To `O=Cc1[nH]c2ccccc2c1N(C(=O)CCl)c1ccccc1` belongs 31.9%; to `O=C(Nc1nc2ccccc2n1CCOc1ccc(Cl)cc1)c1ccco1`, 102% (active).
To `O=C1CCN(CCc2ccccc2)CCN1CCOc1ccccc1` belongs -6.2%.
To `N#C/C(=C(/O)COC(=O)CSc1ccc(Cl)cc1)c1nc2ccccc2[nH]1` belongs 93.2% (active); to `NC(=S)N=Nc1c(O)n(Cc2ccc(Br)cc2)c2ccccc12`, -15.1%.
Turning to `Cc1ccc(C)c(S(=O)(=O)/N=C2\C=C(NS(=O)(=O)c3ccccc3)C(=O)c3ccccc32)c1`, the inhibition was 102% (active).
To `CCOC(=O)c1ccc(NC(=O)c2ccc(C)c(S(=O)(=O)N3CCOCC3)c2)cc1` belongs 47.7%; to `O=C(c1ccc(S(=O)(=O)c2cccc(Cl)c2)c([N+](=O)[O-])c1)N1CCN(c2ccccn2)CC1`, 35.5%.
Next, `CCC1CCCCN1S(=O)(=O)c1ccc(NC(=O)c2ccncc2)cc1` (stereo unspecified): 9.7%.
As to `COc1cccc(Nc2nc3ccccc3nc2NS(=O)(=O)c2cccs2)c1`, the inhibition was 7.5%.
Consider `CC(NC(=O)OCc1ccccc1)C(=O)Oc1cc2oc(=O)cc(-c3ccccc3)c2cc1Cl` (stereo unspecified), for which the inhibition is 55.2% (active).
Next, `O=S(=O)(Nc1cccc(-c2cn3cccnc3n2)c1)c1ccc(-c2ccccc2)cc1`: 20.8%; `O=C(Nc1nc(-c2ccccc2)cs1)c1ccccc1NS(=O)(=O)c1ccc(F)cc1`: 91.5% (active).
Consider `COc1ccc(-c2cc(=O)oc3cc(OC(=O)C4CCCCC4)c(Cl)cc23)cc1`, for which the inhibition was 95.3% (active).
Next, `CC1=CC(C)(C)Nc2ccc(OC(=O)C(C)N3C(=O)c4ccccc4C3=O)cc21` (stereo unspecified): 40.1%; `CN(c1ccc(C(=O)Nc2ccccc2C(=O)N2CCOCC2)cc1)S(C)(=O)=O`: 16.2%; `O=C(c1[nH]nc2c1CCc1ccccc1-2)N1CCN(Cc2ccc3c(c2)OCO3)CC1`: 45.6%.
To `CC(=O)c1ccc(NC(=O)C2CCCN(c3ncnc4c3nc3n4CCCCC3)C2)cc1` (stereo unspecified) belongs 22.3%; to `COc1ccc(C(=O)Nc2nnc(S(=O)(=O)N(C)Cc3ccc(F)cc3)s2)cc1OC`, -1%; to `O=C(NCc1ccco1)c1sc(=S)n2c1[nH]c(=O)c1ccccc12`, 54.1% (active).
To `Cn1nccc1C(=O)NC1CCCc2c1cnn2-c1ccc(C(C)(C)C)cc1` (stereo unspecified) belongs 72.8% (active).
Regarding `O=C(Nc1sc2c(c1C(=O)O)CCCC2)c1ccc(F)cc1`, the inhibition is -13.9%.
Take `CC(=C/c1ccccc1)/C=N/n1c(-c2ccncc2)n[nH]c1=S`: the inhibition is 94.4% (active).
Next, `CC(=O)n1cc(N(C(=O)CCl)c2ccc(C)cc2)c2ccccc21`: 53.1% (active); `O=C(NC(=S)N1CCN(c2ccc(F)cc2)CC1)c1cccs1`: 11.7%.
Next, `Cc1cc(C)nc(N/N=C/c2c[nH]c3ccccc23)n1`: 29%.
Next, `COc1ccc(-c2cc(N)n(S(=O)(=O)c3c(F)c(F)c(F)c(F)c3F)n2)cc1OC`: 83.8% (active).
In the case of `Cc1ccc(NC(=O)C2=C(c3ccccc3)S(=O)(=O)CCS2(=O)=O)cc1`, the inhibition was 65% (active).
To `O=C(CCl)N1N=C(c2cccs2)CC1c1ccco1` (stereo unspecified) belongs 55.2% (active).
Next, `CCCOC(=O)c1[nH]c2c(c1C)C(=O)CC(c1cc(OC)c(OC)c(OC)c1)C2` (stereo unspecified): 40.2%; `COc1ccc2cc3c(N)nn(C(=O)C4CCC(C(C)(C)C)CC4)c3nc2c1` (stereo unspecified): 104% (active); `O=C(c1cn(-c2ccccc2)nc1-c1ccccc1)n1nnc2ccccc21`: 27.6%.
Take `CCOc1ccc(OCCN2C(=O)NC3(CCCc4ccccc43)C2=O)cc1` (stereo unspecified): the inhibition is 18.7%.
Next, `O=C1NC(=O)/C(=C\c2ccccc2Oc2ccc(F)c(F)c2)S1`: 55.7% (active); `COC(=O)c1ccc2c(c1)C(C)(C)C(/C=C/c1ccc(O)cc1)=[N+]2C`: 60.8% (active).
In the case of `O=C1CCC2S/C(=C/Nc3ccc(C(F)(F)F)cc3)C(=O)N12` (stereo unspecified), the inhibition is 95.8% (active).
To `CC(=O)c1c(C)[nH]c(C(=O)Nc2nc(-c3ccc(-c4ccccc4)cc3)cs2)c1C` belongs -7.7%; to `CC1CCCN(c2ncnc3c2cnn3-c2ccc(Cl)cc2)C1` (stereo unspecified), 45.4%.
As for `Cc1ccc(C(=O)Nc2ccccc2N2CCCCC2)cc1[N+](=O)[O-]`, the inhibition is -17.9%.
Next, `COCCCNC(=O)c1sc2ncnc(N3CCc4ccccc4C3)c2c1C`: 44.9%.
